# Compound activity from PubChem BioAssay.
# D1 ag: activates the human D1 dopamine receptor | hit rate 1% among 360,000 | HEK293 T-REx D1 cells, calcium flux, agonist mode | P21728 | activation, % at 2 µM; in the data active means activation above about 30%; further: 0% is about no effect
# Target sequence (P21728 whole entry, looked up): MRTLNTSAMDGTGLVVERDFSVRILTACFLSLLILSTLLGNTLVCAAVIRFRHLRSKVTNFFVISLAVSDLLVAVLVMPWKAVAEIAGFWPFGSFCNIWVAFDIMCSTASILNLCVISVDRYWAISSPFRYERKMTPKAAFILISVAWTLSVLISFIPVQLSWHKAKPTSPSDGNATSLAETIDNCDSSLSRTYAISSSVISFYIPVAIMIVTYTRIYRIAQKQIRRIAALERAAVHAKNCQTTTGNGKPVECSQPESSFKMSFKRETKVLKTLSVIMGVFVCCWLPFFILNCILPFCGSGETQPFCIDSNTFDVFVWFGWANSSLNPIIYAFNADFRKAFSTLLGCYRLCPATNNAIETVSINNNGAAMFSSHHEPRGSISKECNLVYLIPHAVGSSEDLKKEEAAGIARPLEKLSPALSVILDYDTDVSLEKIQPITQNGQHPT
#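 Inducible HEK293 T-REx D1 cells, force-coupled to calcium signalling, were plated at 4000 cells/well with tetracycline and held overnight at 30 C. After no-wash calcium dye loading, compound-evoked calcium rise over 180 s flagged agonists.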
# DRD3 agonist: D3 dopamine receptor (human) agonism; P35462; D3R DiscoveRx beta-arrestin cells, luminescence, 90 min; max activation, %; hit rate 0.58% among 410,000; AID 652048; in the data active means max activation above about 30%; further: 0% is about no effect
#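 Agonist mode: compounds and dopamine controls were applied to plated cells for 90 min at 37 degrees C after an overnight attachment at 1500 cells/well. Luminescent read-out followed 30 - 60 minutes at room temperature with DiscoveRx detection reagent.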
# D1 PAM: human D1 dopamine receptor positive modulation; P21728; HEK293 TREx D1 cells, calcium flux, dopamine EC20 potentiation; potentiation, % at 10 µM; hit rate 0.036% among 360,000; AID 504651; in the data active means potentiation above about 30%; further: 0% is about no effect
# DRD3 antagonist: D3 dopamine receptor (human) antagonism; hit rate 2.5% among 360,000; max response, negative = inhibition, %; D3R cells, DiscoveRx beta-arrestin luminescence, antagonist mode; hits give low values; P35462; AID 652054; in the data active means max response below about -50%; inconclusive means no clear call, values can overlap the other calls; further: on the % scale 0 is the no-effect control and ±100 the full control effect
#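 Cells expressing the human receptor were seeded at 1500 cells/well, incubated overnight at 37 degrees C in 5% CO2, then exposed to library compounds with dopamine controls for 90 minutes at 37 degrees C before luminescent detection.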
# D1 antag: blocks dopamine activation of the human D1 receptor; HEK293 TREx D1 cells, calcium flux, dopamine EC80; hits give low values; AID 504652; hit rate 3.2% among 360,000; P21728; activity change, negative = inhibition, % at 10 µM; in the data active means activity change below about -30%; further: on the % scale 0 is the no-effect control and ±100 the full control effect
#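 HEK293 T-REx cells expressing inducible, force-coupled D1 receptor; no-wash Ca dye, 30–90 min RT. Cmpd → 180 s read at 1 Hz → EC80 DA → 180 s read.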
# Chronic BCR inh: inhibitors of chronic active B-cell receptor signaling; ABC-DLBCL IkBa-CBG/CBR reporter, luminescence ratio, 4 h; hit rate 0.05% among 340,000; Potency, µM (series often up to 46.1 µM), for the others: at the top dose activity change, negative = inhibition, usual class: inhibitors; active means well fitted inhibition curve with a large enough effect in the signal ratio, with a control signal flat, not every such curve was filed as active; inconclusive means small, poorly fitted or top-dose-only effect, or effect the other way, or a change in a side signal; the % refers to the signal ratio;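 further: potency means the concentration at half of the fitted maximal effect; plate controls were basal doxycycline-induced cells for no effect and cells given 10 µM MG132 for full effect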
#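 Doxycycline induced both beetle luciferases in TMD8 lymphoma cells; IKK-driven degradation limits the IkappaBalpha-fused green signal, while red luminescence normalises for cell number and nonspecific effects. Compounds tested up to 46 uM, 4 hrs.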
# * = called active by the depositor; ? = inconclusive; nt = not tested or not shown; ! = not confirmed by another sample. This is a sample that favours compounds with a hit; in the whole collection about 6% have one here.
SMILES,D1 ag,DRD3 agonist,D1 PAM,DRD3 antagonist,D1 antag,Chronic BCR inh
CC(Nc1ccc(Br)cc1)C(=O)NC(=O)NC1CCCCC1 (stereo not given),nt,-1,nt,8,nt,nt
Nc1nc(=S)c2ncn(C3OC(CO)CC3O)c2[nH]1 (stereo not given),nt,-5,nt,?,nt,nt
CN1c2ccccc2-c2nc(SCC(=O)Nc3ccccc3C(F)(F)F)ncc2S1(=O)=O,2,5,-3,nt,-9,nt
CCOc1cccc(Oc2ncccc2C(=O)/C(C#N)=C/N(C)C)c1,3,6,-3,9,-38*,2%
COc1ccccc1-c1noc2c1C(=O)N(Cc1cn(Cc3ccccc3)nn1)CC2,nt,-13,nt,0,nt,nt
Cc1ccn(-c2n[nH]c(C)c2[N+](=O)[O-])n1,8,-6,20,6,4,7%
Cc1ccc(-c2nnc3n2N=C(c2ccccc2)CS3)cc1,1,-5,1,?,-16,?
CCOc1cc(NC(=S)Nc2ccc(Cl)cc2)c(OCC)cc1NC(C)=O,9,3,1,0,-40*,?
O=C(Nc1ccc(O)c(-c2nc3ccccc3o2)c1)c1cccs1,0,-2,-4,nt,-4,nt
CC(C)CN1CCC(=O)N([C@H](CSc2ccc(Br)cc2)Cc2ccccc2)CC1,9,-59,3,-67*,-50*,0%
CCOc1ccccc1NC(=O)C(=O)c1cc(C)n(-c2cccc(C)c2C)c1C,7,3,-3,nt,2,nt
COc1ccc(NC(=O)CSc2nc(-c3ccc(C)cc3)cc(C(F)(F)F)c2C#N)cc1,5,0,-7,13,-41*,-2%
Cc1cc(O)c(C(C)C)cc1Cl,nt,8,nt,nt,nt,nt
CC1=C(C(N)=O)C(c2cccc(Br)c2)n2nc(SCc3ccccc3Cl)nc2N1 (stereo not given),1,56*,-4,nt,6,nt
O=C(CNC(=O)c1ccccc1F)N/N=C/c1cc(Br)ccc1OC(=O)/C=C/c1ccco1,4,0,-1,-12,-4,-2%
Cc1nc(SCc2ccc(Br)cc2)[nH]c(=O)c1C,3,-7,-18,8,-41*,?
CCCCCOc1ccccc1Cn1c(=O)oc2ccc(C)cc21,10,4,-1,nt,-48*,nt
CCOc1ccc2cc(-c3nnc(Nc4ccccc4F)s3)c(=O)oc2c1,6,6,3,nt,6,nt
Cc1oc(-c2cccs2)nc1CN1CC[C@@](O)(c2ccccc2)[C@H]2CCCC[C@@H]21,5,-12,0,?,3,-22%
O=C(CC1CCCC1)N1CCN(S(=O)(=O)c2cccc(Br)c2)CC1,nt,5,nt,9,nt,nt
CC(C)(C)OC(=O)NCc1ccc(CNC(=O)c2[nH]cnc2C(=O)NCC(=O)OCc2ccccc2)cc1,8,43*,-2,127,-8,?
O=C(NCCn1ccc2ccccc21)c1cccc([N+](=O)[O-])c1,8,2,-3,2,-37*,-1%
COc1ccc(NC(=O)c2ccc(C)cc2Cl)c([N+](=O)[O-])c1,2,2,-2,-63*,-5,?
COC(=O)c1ccccc1NC(=O)CNc1ccc(F)c(S(=O)(=O)N2CCOCC2)c1,0,6,2,-2,-51*,0%
CC(O)(c1cccc(F)c1)c1nc(-c2cccc(C(F)(F)F)c2)cs1 (stereo not given),nt,-16,nt,-53*,nt,nt
SMILES,D1 ag,DRD3 agonist,D1 PAM,DRD3 antagonist,D1 antag,Chronic BCR inh
Cc1cc2cc3c(=O)[nH]c(=O)nc-3n(CC(O)C(O)C(O)CO)c2cc1C (stereo not given),nt,3,nt,-8,nt,nt
Cc1ccccc1N=Nc1c(O)n(C)c2ccccc12,5,-3,-4,-27,-39*,-10%
CC1(Oc2ccccc2-c2ccn[nH]2)CCN(Cc2ccc(OC(F)(F)F)cc2)C1 (stereo not given),nt,-10,nt,-17,nt,nt
Clc1ccc(Cc2nc(-c3ccncc3)no2)cc1,11,-2,1,5,-36*,?
CC1=C(C(=O)N2CCCCCC2)CC(CC(=O)NCC2CCCCC2)C(=O)N1Cc1ccccc1 (stereo not given),nt,-5,nt,0,nt,nt
C1=C(CCNc2ncnc3c2[nH]c2ccccc23)CCCC1,20,2,-5,4,-34*,?
CC(=O)Nc1ccc(S(=O)(=O)Nc2nc3ccccc3nc2Nc2ccc(N)cc2)cc1,27,-1,-3,-27,27,22%
COc1ccc(S(=O)(=O)NCc2cccnc2)cc1Br,15,18,-6,47,-32*,-4%
COc1ccc(C(CNC(=O)c2oc3ccc(C)cc3c2C)N2CCCCC2)cc1 (stereo not given),0,-15,2,-104*,-2,1%
O=C1CCCc2c1cc(C(=O)O)c(=O)n2-c1ccccc1,0,-6,5,13,5,2%
COc1ccc(-n2ccnc(NCc3ccc(C)cc3)c2=O)cc1OC,0,-6,-4,nt,-17,nt
Cc1cc(C)n2ncc(C(=O)NCCc3ccccc3)c2n1,0,-6,4,-9,-33*,nt
Cc1ccc(OCCCCCN2CCOCC2)c(Cl)c1,nt,-21,nt,?,nt,nt
COC(=O)COc1nsnc1N1CCOCC1,1,-1,-6,29,-60*,-2%
Cc1ccc(NC(=O)c2ncn(CCCNCCCc3ccccc3)n2)cc1C,nt,-40,nt,-17,nt,nt
CCOc1cccc(/C=C/c2ccc3cccc(O)c3n2)c1OC,7,-24,-1,-83*,3,?
COc1cccc(N2CCN(C(=O)CC(NC(=O)c3ccccc3)c3ccccc3)CC2)c1 (stereo not given),0,-9,-6,-54*,6,?
Cc1cccc(NC(=O)c2oc3ccccc3c2NC(=O)c2cc(=O)c3ccccc3o2)c1,3,10,-1,nt,-8,nt
CCOC(=O)c1cc2c(n(-c3ccc(Cl)cc3)c1=O)CCCC2=O,-2,-5,-9,-20,-30*,0%
Cc1ccn2c(Cc3ccccc3)c(-c3ccccc3)nc2c1,nt,-6,nt,-17,nt,nt
NS(=O)(=O)c1ccc(NCc2c(F)cccc2Cl)cc1,8,-1,-3,-13,-35*,-22%
N#Cc1cc2ccccc2nc1SCC(=O)Nc1ccccc1N1CCOCC1,62*,3,-3,-18,-10,2%
COc1ccc(Cl)cc1C(=O)NNC(=O)C1COc2ccccc2O1 (stereo not given),1,0,-5,12,0,?
